Assay outcomes as filed in PubChem.
PGC1a acetyl inh = lowers PGC1a acetylation signal in U2OS cells; AlphaScreen anti-acetyl-lysine; with virally co-expressed GCN5 acetyltransferase; actives 0.17% (n = 350,000); inhibition, % at 15.6 µM; AID 651687;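 active = every replicate shows inhibition of at least 40%; inconclusive = mean inhibition at least 40% but some replicate below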;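 also: 0% = neutral control wells and 100% = positive control wells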
NSD2 HMT inh = NSD2 (human) methyltransferase inhibition | actives 0.54% (n = 310,000) | AID 743445 | NSD2 peptide methylation, AlphaScreen, 120 min | inhibition, % at 12.5 µM; in the data active = inhibition above about 50%
Target sequence (O96028 whole entry, looked up): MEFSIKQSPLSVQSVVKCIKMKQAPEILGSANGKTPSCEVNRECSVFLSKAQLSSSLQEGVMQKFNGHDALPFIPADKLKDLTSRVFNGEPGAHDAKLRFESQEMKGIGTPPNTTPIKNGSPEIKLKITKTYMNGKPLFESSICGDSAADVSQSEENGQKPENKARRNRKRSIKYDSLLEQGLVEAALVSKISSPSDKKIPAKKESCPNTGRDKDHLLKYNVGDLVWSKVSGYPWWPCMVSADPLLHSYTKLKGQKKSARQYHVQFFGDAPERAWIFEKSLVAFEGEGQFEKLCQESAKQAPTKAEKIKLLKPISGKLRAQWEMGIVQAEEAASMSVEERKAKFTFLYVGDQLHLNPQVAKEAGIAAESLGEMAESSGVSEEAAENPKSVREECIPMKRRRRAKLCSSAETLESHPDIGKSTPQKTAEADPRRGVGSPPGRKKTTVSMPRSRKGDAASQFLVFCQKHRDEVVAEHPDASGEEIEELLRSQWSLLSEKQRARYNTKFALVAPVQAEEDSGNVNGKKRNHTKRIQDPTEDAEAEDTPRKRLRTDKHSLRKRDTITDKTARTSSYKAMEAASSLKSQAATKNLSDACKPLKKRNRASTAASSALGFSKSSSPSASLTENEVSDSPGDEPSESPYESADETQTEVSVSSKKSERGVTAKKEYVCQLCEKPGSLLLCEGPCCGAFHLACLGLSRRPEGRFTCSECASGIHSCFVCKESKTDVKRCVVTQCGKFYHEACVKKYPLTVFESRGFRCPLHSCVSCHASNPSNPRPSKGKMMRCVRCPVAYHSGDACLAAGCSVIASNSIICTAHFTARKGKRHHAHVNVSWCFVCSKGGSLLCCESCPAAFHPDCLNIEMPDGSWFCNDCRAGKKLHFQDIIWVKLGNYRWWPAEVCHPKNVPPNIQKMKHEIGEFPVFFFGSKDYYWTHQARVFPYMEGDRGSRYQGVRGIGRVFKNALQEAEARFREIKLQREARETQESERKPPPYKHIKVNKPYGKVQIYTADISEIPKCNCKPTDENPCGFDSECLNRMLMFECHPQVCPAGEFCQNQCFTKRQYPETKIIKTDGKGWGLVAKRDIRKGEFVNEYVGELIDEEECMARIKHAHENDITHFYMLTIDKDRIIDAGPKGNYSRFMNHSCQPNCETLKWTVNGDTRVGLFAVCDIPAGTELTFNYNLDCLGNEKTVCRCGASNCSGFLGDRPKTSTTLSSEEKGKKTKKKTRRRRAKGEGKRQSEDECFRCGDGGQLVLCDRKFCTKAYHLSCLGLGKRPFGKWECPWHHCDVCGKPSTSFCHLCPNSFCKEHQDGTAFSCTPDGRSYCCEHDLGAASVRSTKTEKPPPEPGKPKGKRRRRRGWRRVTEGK
Env fusion inh = inhibitors of HIV Env-mediated cell fusion; HeLa-JRFL Env/CEM21 cell fusion, luciferase; inhibition, % at 12.3 µM; actives 1.1% (n = 360,000);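 active = mean replicate inhibition score of at least 50 and every replicate individually at or above 50; inconclusive = only one of the two criteria met; inactive = mean below 50 and not all replicates reaching 50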;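 also: 0% = plate neutral controls and 100% = maraviroc near 300 nM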
INS-1E GSIS act = primary screen for activators of insulin secretion dependent on glucose, INS-1E cells, GLuc reporter luminescence | INS-1E GLuc reporter insulin secretion, 2-3 h | activation, % at 16.6 µM | actives 0.61% (n = 370,000) | AID 743287;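 active = lowest replicate activation of at least 40%, so every replicate reaches that level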;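 also: 0% = median of neutral control wells and 100% = median of IBMX positive control wells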
MLL AF4-AF9 inh = inhibitors of human MLL-AF4/AF9 interaction | AID 651704 | inhibition, % at 10 µM | AlphaScreen, biotin-AF4 peptide binding to FLAG-AF9 | P42568 | actives 0.47% (n = 350,000);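 active = every replicate reaching a set inhibition limit, whatever the replicate mean, cut at about 25% in these data; inconclusive = mean inhibition reaches that limit but some replicates miss it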;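 also: 0% = plate neutral control median and 100% = total signal loss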
* hit, by the source's call; [ ] = another dose, or the depositor's remark. Shown are actives, neighbours in structure and some others; about 2.1% of the full set was active somewhere.

How did CC(C)[N+]1=C2C=CC=CC=C2SC12C([N+](=O)[O-])=CC(=[N+]([O-])[O-])C=C2[N+](=O)[O-] (centres undefined) do in these assays?
PGC1a acetyl inh: -26.8; NSD2 HMT inh: 31.5; Env fusion inh: 2.6; INS-1E GSIS act: 1.0; MLL AF4-AF9 inh: 28.9*

What do the screens show for `O=C1CCCC(=O)C1=Cc1c[nH]c2ccccc12`?
PGC1a acetyl inh: 3.9; NSD2 HMT inh: 6.3; MLL AF4-AF9 inh: -1.7

Results for O=C1NC(c2cccc3ccccc23)Nc2ccccc21 (centres undefined) ?
PGC1a acetyl inh: -22.3; NSD2 HMT inh: 2.0; Env fusion inh: -414.2; INS-1E GSIS act: 35.2; MLL AF4-AF9 inh: -2.2

Results for O=C(NC1CCCCC1)C(c1cccs1)N(Cc1cccs1)C(=O)c1ccco1 (centres undefined) ?
PGC1a acetyl inh: -6.1; Env fusion inh: 83.6*

Results for COCC(C)n1c(C)cc(C(=O)COC(=O)CCc2nc3ccccc3c(=O)[nH]2)c1C (centres undefined) ?
PGC1a acetyl inh: -0.7; NSD2 HMT inh: 1.5; Env fusion inh: 23.5; INS-1E GSIS act: 21.1; MLL AF4-AF9 inh: 3.7

What do the screens show for `COc1ccc(S(=O)(=O)N(C)C[C@@H]2Oc3ccc(NC(=O)Cn4cnnn4)cc3CC(=O)N([C@H](C)CO)C[C@@H]2C)cc1`?
PGC1a acetyl inh: 2.7; Env fusion inh: 90.4*[16.7 µM]; INS-1E GSIS act: -0.5; MLL AF4-AF9 inh: 0.0

Results for Cc1ccc2cc(C#N)c(SCC(=O)NNC(=O)Cc3ccccc3)nc2c1 ?
PGC1a acetyl inh: 17.8; NSD2 HMT inh: 14.5; Env fusion inh: -21.8; INS-1E GSIS act: 127.2*

How did Cc1cccn2c(=O)nc(SCC(=O)N3CCCCCC3)nc12 do in these assays?
NSD2 HMT inh: -0.7; INS-1E GSIS act: 9.6; MLL AF4-AF9 inh: -17.3

What do the screens show for `CCOC(=O)Cc1ccc(Nc2nc3cc(-c4ccccc4C)sc3c(=O)n2C)cc1`?
NSD2 HMT inh: -1.7; Env fusion inh: 8.3; INS-1E GSIS act: -11.5; MLL AF4-AF9 inh: 0.0

How did CC(=O)COc1cc(C)cc2oc(=O)cc(-c3ccccc3)c12 do in these assays?
PGC1a acetyl inh: 7.0; NSD2 HMT inh: -1.2; Env fusion inh: 4.4; INS-1E GSIS act: -5.1; MLL AF4-AF9 inh: -2.2

How did C[C@@H]1CN([C@@H](C)CO)C(=O)c2cc(NS(=O)(=O)c3cccs3)ccc2O[C@@H](C)CCCCO[C@H]1CN(C)C(=O)Nc1ccc(F)cc1 do in these assays?
PGC1a acetyl inh: -4.2; Env fusion inh: -130.6[16.7 µM]; INS-1E GSIS act: -24.2; MLL AF4-AF9 inh: -0.6

What do the screens show for `C/C(=N/NC(=O)C1CC1(c1ccccc1)c1ccccc1)c1cccs1` (centres undefined)?
NSD2 HMT inh: 1.5; Env fusion inh: 57.5*; INS-1E GSIS act: -0.2; MLL AF4-AF9 inh: -3.1

Results for CCOC(=O)Cc1csc(/N=C/c2c(O)n(-c3ccc(C)c(C)c3)c(=O)c3ccccc23)n1 ?
NSD2 HMT inh: 0.7; Env fusion inh: 38.1; INS-1E GSIS act: 42.2*

Results for O=C(N/N=C/c1ccccn1)c1cc(-c2ccc(Br)cc2)nc2ccccc12 ?
PGC1a acetyl inh: 17.4; NSD2 HMT inh: 0.4; Env fusion inh: -7.3; INS-1E GSIS act: -5.4; MLL AF4-AF9 inh: -3.9

How did Cc1ccc(S(=O)(=O)N(CC(=O)NCCC2=CCCCC2)Cc2ccccc2)cc1 do in these assays?
PGC1a acetyl inh: -18.3; NSD2 HMT inh: -2.2; Env fusion inh: 104.4*

How did CCOC(=O)c1cnc(SCC(=O)OCC(=O)N(CC)C2CCS(=O)(=O)C2)nc1N (centres undefined) do in these assays?
NSD2 HMT inh: 2.8; INS-1E GSIS act: 14.5; MLL AF4-AF9 inh: -0.4

Results for Cc1c(C(=O)Nc2ccc3c(c2)OCCO3)cnn1C ?
NSD2 HMT inh: -4.0; Env fusion inh: -6.8; INS-1E GSIS act: 6.8; MLL AF4-AF9 inh: 0.1

What do the screens show for `CC(=NNc1cc(C)c2ccccc2n1)c1ccccn1`?
NSD2 HMT inh: 10.3; Env fusion inh: -309.0; INS-1E GSIS act: 9.0; MLL AF4-AF9 inh: 28.6*

Results for CC(C)NC(=O)Nc1ccc2c(c1)C(=O)N([C@H](C)CO)C[C@@H](C)[C@@H](CN(C)C(=O)Nc1ccc(C(F)(F)F)cc1)OCCCC[C@@H](C)O2 ?
PGC1a acetyl inh: -22.1; Env fusion inh: 72.0*[16.7 µM]; INS-1E GSIS act: 10.5; MLL AF4-AF9 inh: -1.2

Results for C[C@H]1CCCCO[C@@H](CN(C)Cc2ccc(C(F)(F)F)cc2)[C@@H](C)CN([C@@H](C)CO)C(=O)c2cc(NC(=O)c3ccccc3)ccc2O1 ?
PGC1a acetyl inh: -2.0; Env fusion inh: 68.9*[16.7 µM]; INS-1E GSIS act: -18.1; MLL AF4-AF9 inh: -0.4

How did Cc1cccc(NC(=O)c2nc[nH]c2C(=O)NCCCCCCNC(=O)c2[nH]cnc2C(=O)Nc2cccc(C)c2)c1 do in these assays?
PGC1a acetyl inh: 6.3; Env fusion inh: 16.6; INS-1E GSIS act: 22.8; MLL AF4-AF9 inh: -13.3

How did COc1cccc(C2N(c3ccc(Cl)cc3)C(=O)C3CCCN32)c1 (centres undefined) do in these assays?
Env fusion inh: 6.8; INS-1E GSIS act: 8.2; MLL AF4-AF9 inh: 0.4

Results for Cc1cc2nncn2c2ccccc12 ?
PGC1a acetyl inh: 6.3; NSD2 HMT inh: 0.5; Env fusion inh: -354.7

What do the screens show for `Cc1nc(CCN2C(=O)c3ccccc3C2=O)n[nH]1`?
PGC1a acetyl inh: 23.8; NSD2 HMT inh: 5.7; Env fusion inh: 5.9

How did COc1ccc2c3c([nH]c2c1)[C@@H](CO)N(C(=O)Nc1cccc(F)c1)CC31CCN(CC2CC2)CC1 do in these assays?
PGC1a acetyl inh: -14.1; INS-1E GSIS act: -8.8; MLL AF4-AF9 inh: 25.4*

Results for COc1ccccc1-n1c(C)nnc1SCC(=O)Nc1cc(C)cc(C)c1 ?
PGC1a acetyl inh: -16.6; NSD2 HMT inh: 1.4; Env fusion inh: 55.6*

What do the screens show for `COc1ccc2c3c([nH]c2c1)[C@@H](CO)N(C(=O)Nc1ccc(F)cc1)CC31CN(Cc2ccccc2OC)C1`?
PGC1a acetyl inh: -25.1; INS-1E GSIS act: -12.7; MLL AF4-AF9 inh: 50.5*

How did O=C(CSc1nnc(SCc2ccc(Cl)cc2)s1)N/N=C/c1c[nH]c2ccccc12 do in these assays?
NSD2 HMT inh: 0.3; INS-1E GSIS act: 96.5*

What do the screens show for `Cc1ccccc1-c1cc(C(=O)Nc2sc(C(=O)OC(C)C)c(C)c2C#N)c2ccccc2n1`?
PGC1a acetyl inh: -4.7; NSD2 HMT inh: 13.0; Env fusion inh: 63.5*

Results for O=[N+]([O-])c1ccc(S(=O)(=O)N(CC(O)CN2CCCCC2)c2ccccc2)cc1 (centres undefined) ?
PGC1a acetyl inh: 7.8; NSD2 HMT inh: 4.7; Env fusion inh: -6.9; INS-1E GSIS act: 2.4; MLL AF4-AF9 inh: 2.8

What do the screens show for `COc1ccc(S(=O)(=O)N2CCN(CC(=O)c3ccc(O)c(O)c3)CC2)cc1`?
PGC1a acetyl inh: -7.9; NSD2 HMT inh: active; Env fusion inh: -4.8; INS-1E GSIS act: 1.5; MLL AF4-AF9 inh: -16.6

What do the screens show for `Cc1ccc(S(=O)(=O)N(C)C[C@@H]2Oc3ccc(NC(=O)Nc4ccc5c(c4)OCO5)cc3C(=O)N([C@H](C)CO)C[C@@H]2C)cc1`?
PGC1a acetyl inh: -14.4; Env fusion inh: 60.1*[16.7 µM]; INS-1E GSIS act: -19.6; MLL AF4-AF9 inh: 4.5

What do the screens show for `CCCNC(=O)N1[C@H](C#N)[C@H](c2ccccc2)[C@@H]1CO`?
PGC1a acetyl inh: -0.5; Env fusion inh: 4.1[16.7 µM]; INS-1E GSIS act: 4.7; MLL AF4-AF9 inh: -0.3

What do the screens show for `Cc1cccc(NC(=O)C2CCCN(c3nnc(-n4cccc4)s3)C2)c1C` (centres undefined)?
NSD2 HMT inh: -8.1
